17 compounds from PubChem BioAssay can be followed below.

Several values for one entry are separate records, joined by “and”; a condition that tells them apart may be missing. Equal values may be shown once. Records with an inconclusive call do not appear. For part of these data: Entries with a potency or affinity are not part of this list. Activity calls are given as the source filed them. Unless noted, how the calls were made is not given here.

Assay [1] can be described thus: compounds altering circadian rhythm period length – cell-based, LOPAC library, luminescence reporter (AID 2774).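 Further: values are relative to mean of DMSO wells on each plate.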 As to conditions: circadian reporter cells, at 7 µM, actives lie on both sides.
Assay [2] has as its system Hepatitis C virus NS3 helicase. As to the kind of experiment: blockers of NS3h binding to ssDNA – biochemical, fluorescence polarization, LOPAC1280 library, primary screen (AID 687035; in the data active means inhibition above about 37%). Particulars: Purified HCV NS3 helicase, Cy5-dT15 ssDNA binding fluorescence polarization; stronger effect = higher value; concentration not given here.
Assay [3] in a line: compounds altering Cy5-DNA-NS3h complex signal – biochemical, LOPAC1280, artefact control for HCV NS3 helicase inhibitor project (AID 687037). Particulars: Cy5-DNA-NS3h complex fluorescence interference counterscreen.
Assay [4] deals with ATP-dependent translocase ABCB1 (Homo sapiens) (UniProt P08183). Description: P-glycoprotein substrate transport blockade – cell-based (AID 377; in the data active means fluorescence slope change above about 50%). As to conditions: MDR1-expressing cells, fluorescent substrate accumulation slope; stronger effect = higher value; concentration not given here.
ATP-dependent translocase ABCB1 (Homo sapiens), sequence (P08183 whole entry, looked up): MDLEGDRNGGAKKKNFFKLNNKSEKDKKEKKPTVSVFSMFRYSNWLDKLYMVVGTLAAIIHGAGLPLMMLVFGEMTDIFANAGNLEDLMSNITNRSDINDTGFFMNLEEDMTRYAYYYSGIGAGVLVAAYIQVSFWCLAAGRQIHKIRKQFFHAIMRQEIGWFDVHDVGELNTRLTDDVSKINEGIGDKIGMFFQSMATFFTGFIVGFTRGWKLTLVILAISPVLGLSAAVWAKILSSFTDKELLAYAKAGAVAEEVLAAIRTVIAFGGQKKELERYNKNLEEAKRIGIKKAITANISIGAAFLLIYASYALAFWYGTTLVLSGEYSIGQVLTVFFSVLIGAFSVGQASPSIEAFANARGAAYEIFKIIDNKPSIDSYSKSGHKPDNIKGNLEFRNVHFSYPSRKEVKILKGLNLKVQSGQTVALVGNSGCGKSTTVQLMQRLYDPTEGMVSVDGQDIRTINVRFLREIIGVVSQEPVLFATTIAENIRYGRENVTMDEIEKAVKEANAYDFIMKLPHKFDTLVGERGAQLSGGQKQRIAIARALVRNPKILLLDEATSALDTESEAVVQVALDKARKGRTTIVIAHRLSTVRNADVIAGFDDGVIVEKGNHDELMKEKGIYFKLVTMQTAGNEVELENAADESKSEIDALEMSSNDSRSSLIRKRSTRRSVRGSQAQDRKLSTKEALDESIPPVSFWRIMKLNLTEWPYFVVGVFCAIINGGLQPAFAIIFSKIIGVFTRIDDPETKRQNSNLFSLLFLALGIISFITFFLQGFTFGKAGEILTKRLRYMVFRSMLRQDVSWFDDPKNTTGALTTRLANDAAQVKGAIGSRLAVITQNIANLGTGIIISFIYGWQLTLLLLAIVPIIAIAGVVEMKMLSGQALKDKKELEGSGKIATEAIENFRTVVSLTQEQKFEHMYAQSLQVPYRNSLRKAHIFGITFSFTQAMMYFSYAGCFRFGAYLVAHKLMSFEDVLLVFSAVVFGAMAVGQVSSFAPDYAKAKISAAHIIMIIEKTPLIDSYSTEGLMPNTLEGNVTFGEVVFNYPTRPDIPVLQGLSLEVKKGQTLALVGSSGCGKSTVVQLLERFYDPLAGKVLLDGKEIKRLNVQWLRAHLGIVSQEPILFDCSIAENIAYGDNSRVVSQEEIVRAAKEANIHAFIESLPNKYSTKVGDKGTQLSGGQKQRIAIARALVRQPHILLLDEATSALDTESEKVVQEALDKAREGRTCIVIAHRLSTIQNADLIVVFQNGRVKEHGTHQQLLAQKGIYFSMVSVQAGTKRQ
Assay [5] in a line: signal quenchers or enhancers, Cy5 substrate/SSB – biochemical, NIH Clinical Collection, E. coli SSB, artefact control for HCV NS3 helicase inhibitor project (AID 743268). Particulars: Cy5-oligo bound E. coli SSB, fluorescence interference.
The subject of assay [6] is Hepatitis C virus NS3 helicase. As to the kind of experiment: blockers of NS3h binding to DNA – biochemical, fluorescence polarization, NIH Clinical Collection, primary screen (AID 743270). As to conditions: NS3 helicase binding to Cy5-dT15 DNA, stronger effect = higher value, concentration not given here.
Assay [7] concerns the target Single-stranded DNA-binding protein (Escherichia coli (strain K12)) (UniProt P0AGE0). As to the kind of experiment: SSB-ssDNA binding inhibitors – biochemical, fluorescence polarization, NIH Clinical Collection, counter-screen for HCV NS3 helicase inhibitor project (AID 743271; in the data active means inhibition above about 28%). As to conditions: E. coli SSB-DNA binding, stronger effect = higher value, concentration not given here.

Assay [8] is described as follows: compounds distorting NS3 helicase fluorescence signal – biochemical, NIH Clinical Collection, artefact control for HCV NS3 helicase inhibitor project (AID 743272).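 Further: HCV NS3 helicase with a Cy5 labelled single stranded DNA probe.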 As to conditions: fluorescence interference counterscreen, HCV NS3 helicase assay; stronger effect = lower value.
Assay [9] can be described thus: liver-stage malaria parasite load reduction – cell-based, known kinase inhibitor set, luminescence, hepatoma host viability (AID 624392).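 Further: infected cells incubated roughly two days before readout.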 Particulars: Plasmodium liver stage in hepatoma cells, luciferase luminescence, concentration not given here; liver cell % of control: measured here: host liver cell viability; parasite % of control: stronger effect = lower value.
Assay [10] in a line: yeast 75Q aggregation reduction – 75Q-TubU reporter (AID 1593). Particulars: Yeast 75Q polyglutamine aggregation reporter.
A short description of assay [11]: selective SMN2 exon splicing luciferase activators – cell-based, SMN2/SMN1 luciferase reporters (AID 1598). As to conditions: SMN2 vs SMN1 luciferase splicing reporter cells, at 10 µM; SMN1 luciferase ratio: measured here: SMN1 luciferase reporter average; SMN2 luciferase ratio: measured here: SMN2 luciferase reporter average, stronger effect = higher value; SMN2/SMN1 luciferase ratio: stronger effect = higher value.

Assay [12] in a line: restoration of touch response, mutant HTT neurons – whole organism, C. elegans mechanosensory neurons, N-terminal huntingtin (AID 1599). Particulars: C. elegans polyQ-huntingtin mechanosensory neurons, stronger effect = higher value.
Assay [13] in a line: blockers of cytochrome c efflux from mitochondria – biochemical, purified mitochondria (AID 1603).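 Further: mouse liver mitochondria challenged with calcium chloride; signal normalized to the plate average as 100%.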 As to conditions: stronger effect = lower value.
Assay [14] is described as follows: polyglutamine aggregate formation blockers (AID 1604). Particulars: polyglutamine-induced protein aggregation inhibition assay; stronger effect = higher value; tested at 2.5 µM.
Assay [15] is described as follows: glutamate transport activators, MN-1 cells, MN-1 cell line (AID 1612).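 Further: tested at 1 µM final; 0% = mean of DMSO vehicle wells on each plate; positive means more glutamate uptake than control and negative means less.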 Particulars: MN-1 motor neuron cells, stronger effect = higher value.
The nature of assay [16]: 75Q-TubH aggregate inhibition, S. cerevisiae, yeast (AID 1616). Particulars: S. cerevisiae 75Q-TubH polyglutamine aggregation suppression; stronger effect = higher value.
The target in assay [17] is Mitogen-activated protein kinase 7 (Homo sapiens) (UniProt Q13164). As to the kind of experiment: Gal4-ERK5 driven luciferase induction – cell-based, HTS, primary screen (AID 1508626;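 active means luciferase signal above three times the same-plate solvent-only control wells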;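 further: luciferase driven by Gal4-ERK5 fusion binding five Gal4 sites before minimal TATA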). As to conditions: HeLa Gal4-ERK5 transactivation, 18 h, at 5 µM, stronger effect = higher value.
Mitogen-activated protein kinase 7 (Homo sapiens), sequence (Q13164 whole entry, looked up, the tested form may be a part): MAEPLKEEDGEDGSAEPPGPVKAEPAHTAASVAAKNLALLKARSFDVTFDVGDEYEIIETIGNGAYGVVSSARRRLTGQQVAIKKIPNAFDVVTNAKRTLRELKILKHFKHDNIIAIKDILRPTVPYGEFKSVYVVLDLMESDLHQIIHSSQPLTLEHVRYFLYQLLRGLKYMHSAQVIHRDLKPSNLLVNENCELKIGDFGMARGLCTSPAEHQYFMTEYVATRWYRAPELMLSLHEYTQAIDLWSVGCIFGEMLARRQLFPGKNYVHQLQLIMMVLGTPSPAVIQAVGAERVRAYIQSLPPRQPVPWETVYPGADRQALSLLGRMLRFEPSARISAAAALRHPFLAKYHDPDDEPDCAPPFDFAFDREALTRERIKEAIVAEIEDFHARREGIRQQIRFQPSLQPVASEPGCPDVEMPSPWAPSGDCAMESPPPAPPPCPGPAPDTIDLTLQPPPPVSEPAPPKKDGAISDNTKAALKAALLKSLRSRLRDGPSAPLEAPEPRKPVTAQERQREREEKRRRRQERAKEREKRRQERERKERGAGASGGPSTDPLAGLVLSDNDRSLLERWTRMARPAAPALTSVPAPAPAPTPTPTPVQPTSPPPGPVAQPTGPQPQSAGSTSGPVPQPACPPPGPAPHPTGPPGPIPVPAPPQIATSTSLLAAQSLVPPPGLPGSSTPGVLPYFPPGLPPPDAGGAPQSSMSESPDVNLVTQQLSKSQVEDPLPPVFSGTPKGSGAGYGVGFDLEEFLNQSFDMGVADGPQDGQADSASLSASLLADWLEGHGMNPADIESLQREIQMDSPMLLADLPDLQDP
For assay [18], the target named is NAD(+) hydrolase SARM1 (Homo sapiens) (UniProt Q6SZW1). Description: blocking NAD cleavage by SARM1 SAM-TIR – cell lysate, NAD-Glo luminescence (AID 1508614;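 active means compound whose remaining NAD level is above about 45 nM, limit read from the data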). As to conditions: SAM-TIR HEK293T lysate NADase, at 1 µM, stronger effect = higher value.
NAD(+) hydrolase SARM1 (Homo sapiens), sequence (Q6SZW1 whole entry, looked up): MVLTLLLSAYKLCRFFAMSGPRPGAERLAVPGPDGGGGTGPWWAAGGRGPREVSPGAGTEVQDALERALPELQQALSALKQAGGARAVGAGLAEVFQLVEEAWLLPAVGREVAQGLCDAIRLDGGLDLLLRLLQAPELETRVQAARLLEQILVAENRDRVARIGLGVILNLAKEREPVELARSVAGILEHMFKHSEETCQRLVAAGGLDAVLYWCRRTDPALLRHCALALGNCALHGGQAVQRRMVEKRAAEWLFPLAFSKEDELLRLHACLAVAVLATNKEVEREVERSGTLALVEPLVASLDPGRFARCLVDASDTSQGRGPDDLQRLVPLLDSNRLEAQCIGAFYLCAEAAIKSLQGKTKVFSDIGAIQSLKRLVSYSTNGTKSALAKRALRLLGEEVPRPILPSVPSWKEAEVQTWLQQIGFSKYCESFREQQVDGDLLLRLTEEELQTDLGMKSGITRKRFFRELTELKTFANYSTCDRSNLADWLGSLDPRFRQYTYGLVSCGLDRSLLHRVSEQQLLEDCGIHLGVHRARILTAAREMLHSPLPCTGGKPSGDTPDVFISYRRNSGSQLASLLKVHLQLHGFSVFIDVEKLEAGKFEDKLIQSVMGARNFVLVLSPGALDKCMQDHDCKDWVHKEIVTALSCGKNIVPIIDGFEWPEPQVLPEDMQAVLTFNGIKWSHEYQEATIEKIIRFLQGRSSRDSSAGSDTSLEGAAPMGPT
Assay [19] is described as follows: blockers of polyQ-driven CASP3 activation – cell-based (AID 1583). As to conditions: polyglutamine-induced caspase-3 activation, cell assay; stronger effect = higher value;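 tested at 10 µM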.
A short description of assay [20]: GFP-Q80 aggregate reduction, neuronal-like cells, cell-based, NGF-treated PC12, GFPQ80 (AID 1614).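 Further: lower means fewer inclusions and 0 means no inclusions at all.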 Particulars: PC12 NGF-treated GFP-polyQ80 inclusion reduction.

For the compound `CC(C)NC[C@@H](O)c1ccc(O)c(O)c1`, the period change in assay [1] was -0.08 h (inactive). Besides, the inhibition in [2] was -5% (inactive). Also, the fluorescence ratio (interference) in assay [3] was 0.9 (inactive).
Regarding `c1ccc(CNc2ncnc3nc[nH]c23)cc1`, the fluorescence slope change in assay [4] is 11.7% (inactive).
Regarding `CCCCC[C@H](O)/C=C/[C@@H]1[C@@H](C/C=C\CCCC(=O)O)[C@@H](O)C[C@H]1O` (tested in a mixture with another compound), the fluorescence slope change in [4] was 101% (active).
Regarding `Nc1nc(=S)c2ncn([C@@H]3O[C@H](CO)[C@@H](O)[C@H]3O)c2[nH]1`, the fluorescence slope change in [4] is 59.6% (active).
For the compound `CNCCC=C1c2ccccc2C=Cc2ccccc21`, in [4], the fluorescence slope change was 58% (active).
Turning to `CNc1ncnc2c1ncn2[C@@H]1O[C@H](CO)[C@@H](O)[C@H]1O`, in assay [4], the fluorescence slope change is 64.6% (active).
On the same count and under the same terms, next, `O=C1OC(C(O)CO)C(O)=C1O` (configuration not stated): 10.1% (inactive); `O=C1OC(CN2CCOCC2)CN1N=Cc1ccc([N+](=O)[O-])o1` (configuration not stated): 11.7% (inactive).
Take `COc1ccc2cc([C@@H](C)C(=O)O)ccc2c1`: the fluorescence ratio in assay [5] and in assay [8] was 0.94 (inactive) in each case. Moreover, the inhibition was 0.66% (inactive) in assay [6] and 8.27% (inactive) in assay [7].
`O=C1NC(=O)C(=Cc2ccc(-c3ccc(F)cc3O)o2)S1`: in assay [9], the liver cell % of control was 115% and 104% and 93.4%; the parasite % of control is 1.06% (inactive) and 3.29% (inactive) and 2.91% (inactive).
In assay [10], `O[N+]1=CC=CCC1=S.On1ccccc1=S.[Zn]` registered a score of 0.07. Further, in assay [11], the SMN1 luciferase ratio is 0.04, the SMN2/SMN1 luciferase ratio was 1.77 (active) and the SMN2 luciferase ratio was 0.08. Also, the rescue above control in assay [12] was 16. In addition, the cytochrome c release ratio in assay [13] turned out to be 1.27. Further, the inhibition of aggregation in assay [14] amounted to 0%. In [15], the glutamate uptake change is -74.2%. Moreover, the aggregation suppression score in assay [16] is -0.0147.
`Cc1cc(Nc2nc(NC(C)c3ccc(F)cc3)c(C#N)cc2F)n[nH]1` (configuration not stated): in [9], the liver cell % of control is 55.1% and 77.3% and 95.6%; the parasite % of control was 1.2% (inactive) and 12.7% (inactive) and 40% (inactive).
As for `C=N[C@@H](C(=O)N[C@@H]1C(=O)N2[C@@H]1SC(C)(C)[C@@H]2C(=O)O)c1ccccc1`, in [17], the luciferase signal was 80 AU (inactive).
Take `CC1CCN(C(=O)CC#N)CC1N(C)c1ncnc2[nH]ccc12` (configuration not stated): in assay [9], the liver cell % of control was 104% and 99.8%; the parasite % of control is 80.9% (inactive) and 77.3% (inactive) and 45.5% (inactive).
As to `COc1ccc(C(=O)c2ccc(C)cc2)c(O)c1`, in assay [18], the remaining NAD is 10 nM (inactive).
As for `COc1ccc(-c2cc(=O)c3c(O)cc(O)cc3o2)cc1`, the inhibition in assay [19] is -17.1%. Further, in assay [10], the score came to 1.2. This compound displayed a rescue above control in assay [12] of 10.4. The cytochrome c release ratio in assay [13] worked out at 0.89. This compound gave an inhibition of aggregation in [14] of 41.2%. The glutamate uptake change in [15] was -9.64%. The inclusion score in assay [20] came out at 2. Also, the aggregation suppression score in [16] was determined as 0.73. Besides, in [17], the luciferase signal is 40 AU (inactive).
With `CC(C)CCN1c2nc(Nc3cc(F)c(O)c(F)c3)ncc2N(C)C(=O)C1C` (configuration not stated), in assay [9], the liver cell % of control is 87.7% and 90.4% and 106%; the parasite % of control is 35.4% (inactive) and 66.2% (inactive) and 39.4% (inactive).
